A number with no mark means an inactive call. For part of these data: Entries with a potency or affinity are not part of this list. Calls of active or inactive are those of the source. Unless noted, no rule for the calls is given here.

The values that follow come from PubChem BioAssay.

Test [1] in a line: antimalarial activity against Dd2 strain (AID 2302;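 active = growth inhibition above 50% at the single 2 µM test dose, taken to imply half-maximal potency below 2 µM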;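 also: 0% = DMSO untreated growth and 100% = chloroquine plus artemisinin killed control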). The settings on record: P. falciparum Dd2 in RBCs, LDH growth readout, 72 h; at 2 µM; hits give high values.
Test [2] in a line: HepG2 cytotoxicity, primary screen, cytotoxicity control for P. falciparum antimalarial project, cell-based, ATP luminescence (AID 2303;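 active = inhibition above 50%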;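 also: 0% = DMSO wells and 100% = digitonin-killed cells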). The settings on record: HepG2 viability, 24-48 h, at 10 µM, hits give high values.
Test [3] concerns the target L-lactate dehydrogenase (Plasmodium falciparum (isolate CDC / Honduras)) (UniProt Q27743). Kind of test: PfLDH activity inhibition – cell lysate, 3D7 strain, counter-screen for P. falciparum growth inhibition project (AID 2304).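 Also: 0% = vehicle and 100% = reference inhibitor.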 Particulars: P. falciparum 3D7 crude extract, LDH APAD/NBT absorbance; at 2 µM; hits give high values.
Test [4] in a line: inhibition of 3D7 malaria parasite growth – strain 3D7 (AID 2306).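 Also: 0% = DMSO wells and 100% = chloroquine plus artemisinin control wells.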 The settings on record: P. falciparum 3D7 erythrocytic growth, LDH absorbance, 72 h; at 2 µM; hits give high values.
The target of test [5] is Calcium-dependent protein kinase 1 (Plasmodium falciparum (isolate 3D7)) (UniProt P62344). Kind of test: PfCDPK1 kinase inhibitors, biochemical, TCAMS library (AID 1159585; cut-off not given, nearly all actives have IC50 up to about 0.98 µM;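 also: inhibitors leave more ATP so luminescence rises with inhibition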). The settings on record: recombinant PfCDPK1, Kinase-Glo ATP depletion luminescence. In general terms: Kinase-Glo measures the ATP left after a reaction by luminescence.
For test [6], the target named is Plasmodium falciparum protein kinase 6 (PK6, PF3D7_1337100) (UniProt Q8IDW1). As to the kind of experiment: PfPK6 kinase inhibitors, biochemical, TCAMS library (AID 1159586). Particulars: recombinant PfPK6, Kinase-Glo ATP depletion luminescence.
The target of test [7] is Protein kinase 7 (PK7), Plasmodium falciparum 3D7 (PF3D7_0213400) (UniProt Q7YTF7). As to the kind of experiment: inhibition of Plasmodium PK7 catalytic activity – biochemical, TCAMS antimalarial set, Kinase-Glo luminescence (AID 1159587). The settings on record: recombinant PfPK7, Kinase-Glo ATP depletion luminescence.
Test [8] addresses Calcium-dependent protein kinase 4 (Plasmodium falciparum (isolate 3D7)) (UniProt Q8IBS5). Kind of test: PfCDPK4 kinase inhibitors, biochemical, TCAMS library (AID 1159588; cut-off not given, nearly all actives have IC50 up to about 0.91 µM). The settings on record: recombinant PfCDPK4, Kinase-Glo ATP depletion luminescence.

Sequence of L-lactate dehydrogenase (Plasmodium falciparum (isolate CDC / Honduras)) (Q27743 whole entry, looked up): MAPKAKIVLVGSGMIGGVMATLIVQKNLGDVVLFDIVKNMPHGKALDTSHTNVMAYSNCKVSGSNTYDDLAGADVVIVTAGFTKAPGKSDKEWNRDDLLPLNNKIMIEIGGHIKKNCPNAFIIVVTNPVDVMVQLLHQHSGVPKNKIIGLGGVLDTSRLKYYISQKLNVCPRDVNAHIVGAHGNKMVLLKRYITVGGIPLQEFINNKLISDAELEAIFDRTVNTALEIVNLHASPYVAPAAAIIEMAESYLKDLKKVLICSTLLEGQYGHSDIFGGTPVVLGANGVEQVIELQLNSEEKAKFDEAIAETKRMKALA
Sequence of Plasmodium falciparum protein kinase 6 (PK6, PF3D7_1337100) (Q8IDW1 1-305): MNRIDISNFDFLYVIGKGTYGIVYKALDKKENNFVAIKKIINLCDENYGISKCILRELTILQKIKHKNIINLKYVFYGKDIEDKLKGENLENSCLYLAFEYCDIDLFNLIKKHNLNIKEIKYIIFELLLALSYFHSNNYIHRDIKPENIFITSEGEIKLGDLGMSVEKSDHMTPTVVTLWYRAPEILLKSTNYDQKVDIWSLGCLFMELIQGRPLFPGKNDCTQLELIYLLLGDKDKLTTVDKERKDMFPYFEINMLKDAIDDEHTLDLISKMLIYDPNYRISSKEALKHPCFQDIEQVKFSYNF
Sequence of Calcium-dependent protein kinase 4 (Plasmodium falciparum (isolate 3D7)) (Q8IBS5 whole entry, looked up): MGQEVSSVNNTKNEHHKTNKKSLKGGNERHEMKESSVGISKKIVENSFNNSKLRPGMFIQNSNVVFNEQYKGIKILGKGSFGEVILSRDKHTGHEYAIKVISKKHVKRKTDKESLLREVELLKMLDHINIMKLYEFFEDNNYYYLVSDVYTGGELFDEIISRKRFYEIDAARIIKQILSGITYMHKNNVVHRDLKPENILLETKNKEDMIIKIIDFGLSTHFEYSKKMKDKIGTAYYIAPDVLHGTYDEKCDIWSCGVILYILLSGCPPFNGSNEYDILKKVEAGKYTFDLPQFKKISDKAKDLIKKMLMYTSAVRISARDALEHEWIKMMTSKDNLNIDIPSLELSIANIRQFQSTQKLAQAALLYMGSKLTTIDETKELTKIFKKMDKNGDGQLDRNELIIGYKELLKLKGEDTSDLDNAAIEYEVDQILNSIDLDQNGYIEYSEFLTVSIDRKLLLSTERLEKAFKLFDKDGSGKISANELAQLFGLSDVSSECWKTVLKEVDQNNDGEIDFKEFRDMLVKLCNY
Sequence of Calcium-dependent protein kinase 1 (Plasmodium falciparum (isolate 3D7)) (P62344 whole entry, looked up): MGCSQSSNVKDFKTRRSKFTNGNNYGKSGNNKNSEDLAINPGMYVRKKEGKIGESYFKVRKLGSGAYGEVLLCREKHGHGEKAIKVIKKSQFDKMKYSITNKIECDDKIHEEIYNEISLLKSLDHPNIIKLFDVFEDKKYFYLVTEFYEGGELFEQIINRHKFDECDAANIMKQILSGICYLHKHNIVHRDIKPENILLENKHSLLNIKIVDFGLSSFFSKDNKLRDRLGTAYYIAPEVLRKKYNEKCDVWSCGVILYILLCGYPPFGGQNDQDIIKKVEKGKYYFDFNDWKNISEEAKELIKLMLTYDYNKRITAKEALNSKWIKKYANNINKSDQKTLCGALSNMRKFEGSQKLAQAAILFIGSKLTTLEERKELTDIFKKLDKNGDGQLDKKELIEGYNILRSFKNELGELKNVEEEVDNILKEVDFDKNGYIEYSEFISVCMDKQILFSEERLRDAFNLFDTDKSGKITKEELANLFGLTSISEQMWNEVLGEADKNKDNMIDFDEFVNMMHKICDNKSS
Sequence of Protein kinase 7 (PK7), Plasmodium falciparum 3D7 (PF3D7_0213400) (Q7YTF7 1-343): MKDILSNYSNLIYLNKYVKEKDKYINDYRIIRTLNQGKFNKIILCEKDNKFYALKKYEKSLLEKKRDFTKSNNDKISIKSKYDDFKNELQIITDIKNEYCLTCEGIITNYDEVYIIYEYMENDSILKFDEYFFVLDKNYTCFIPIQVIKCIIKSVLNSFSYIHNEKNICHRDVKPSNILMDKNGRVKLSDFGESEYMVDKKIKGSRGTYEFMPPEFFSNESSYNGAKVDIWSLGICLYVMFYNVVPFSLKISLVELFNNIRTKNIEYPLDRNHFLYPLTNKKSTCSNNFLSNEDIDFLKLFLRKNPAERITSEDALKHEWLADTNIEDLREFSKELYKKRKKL

A word on the inhibition: it is the relative decrease from the control value, in per cent. On to `COc1cc(NC(=O)c2c(-c3c(Cl)cccc3Cl)noc2C)c(OC)cc1Cl`, for which the growth inhibition is 67% (active) in test [1] and 85% (active) in test [4]. Further, the inhibition was 4% in test [2] and 0% in test [3]. Moreover, the outcome in test [5], in test [6], in test [7] and in test [8] was inactive.

For `CN1CCC(NCc2cccc(-c3ccc(S(=O)(=O)NCCc4ccccn4)c(F)c3)c2)CC1`, the growth inhibition is 26% in test [1] and 98% (active) in test [4]. In addition, the figures for the inhibition in test [2] and in test [3] were 11% and 7%, respectively. Besides, the result in test [5], in test [6], in test [7] and in test [8] was inactive.

Take `Cc1cc(N2CCN(C3CCCCC3)CC2)nc2cccc(O)c12`: the growth inhibition in test [1] is 37%; in test [4], 101% (active). For the same compound, the inhibition in test [2] was 12%; in test [3] it was -3%. Further, the outcome in test [5], in test [6], in test [7] and in test [8] was inactive.

On to `COc1cc2nc(N(C)C)nc(Nc3ccc(OCc4ccccc4)cc3)c2cc1OC`, for which the growth inhibition in test [1] was 101% (active); in test [4], 100% (active). The values for the inhibition in test [2] and in test [3] were 91% (active) and -8%, respectively. Moreover, the result in test [5], in test [6], in test [7] and in test [8] was inactive.

As for `O=C(NCCN1CCCC1)c1ccc(-c2cccc(-c3nc4ccc(F)cc4[nH]3)c2)cc1`, the growth inhibition in test [1] was 2%; in test [4], 100% (active). Further, the results for the inhibition in test [2] and in test [3] were 29% and 1%, respectively. Further, the result in test [5], in test [6], in test [7] and in test [8] was inactive.

Take `COCCNC(=O)c1ccc(OC2CCN(Cc3ccc(F)c(F)c3)CC2)c(Cl)c1`: the growth inhibition in test [1] was 73% (active); in test [4] it was 88% (active). Besides, the inhibition was 8% in test [2] and -2% in test [3]. In addition, the result in test [5], in test [6], in test [7] and in test [8] was inactive.

As to `COc1cc(Cl)c(C)cc1N(Cc1ccccc1-c1ccccc1)S(=O)(=O)c1ccc(C(F)(F)F)cc1`, the growth inhibition in test [1] is 62% (active); in test [4] it was 90% (active). The inhibition in test [2] is 23%; in test [3] it was -2%. For the same compound, the result in test [5], in test [6], in test [7] and in test [8] was inactive.

On to `COc1ccc(Cn2c(Nc3cccc(C(F)(F)F)c3)nc3cc(C(=O)NCCCN(C)C)ccc32)cc1Cl`, for which the growth inhibition in test [1] is 3%; in test [4] it was 90% (active). Moreover, the inhibition in test [2] was 15%; in test [3], -7%. The outcome in test [5], in test [6], in test [7] and in test [8] was inactive.

With `COc1cc2c(cc1OCCN1CCC(N3CCCCC3)CC1)N(C(=O)/C=C/c1ccccc1Cl)CC2`, the figures for the growth inhibition in test [1] and in test [4] were 41% and 102% (active), respectively. The figures for the inhibition in test [2] and in test [3] were 36% and -1%, respectively. The result in test [5], in test [6], in test [7] and in test [8] was inactive.

Regarding `C[C@@]12C[C@@H](Nc3nc(NCCc4ccc(O)cc4)nc(N4CCNCC4)n3)C[C@@H](C1)c1cccc(Cl)c1O2`, the growth inhibition in test [1] is 47%; in test [4], 101% (active). Also, the inhibition in test [2] is 92% (active); in test [3], 4%. Further, the result in test [5], in test [6], in test [7] and in test [8] was inactive.

For the compound `O=c1ccc2ncc(Cl)c3c2n1CC3CN1CCC(NCc2cc3c(cn2)OCCO3)CC1` (centres undefined), the growth inhibition in test [1] was 29%; in test [4], 96% (active). The inhibition in test [2] was 27%; in test [3] it was -2%. Besides, the outcome in test [5], in test [6], in test [7] and in test [8] was inactive.

On to `CCNCc1ccc(-c2cc3ncnc(Nc4ccc(OCc5cccc(F)c5)c(Cl)c4)c3s2)[nH]1`, for which the growth inhibition in test [1] is 74% (active); in test [4], 103% (active). For the same compound, the inhibition in test [2] is 22%; in test [3], 6%. Also, the result in test [5], in test [6], in test [7] and in test [8] was inactive.

Regarding `N#Cc1ccc2c(c1)CCN(CCC1CCC(NC(=O)/C=C/c3cc(Br)cs3)CC1)CC2` (centres undefined), the growth inhibition in test [1] was 1%; in test [4] it was 93% (active). The results for the inhibition in test [2] and in test [3] were 3% and 5%, respectively. For the same compound, the outcome in test [5], in test [6], in test [7] and in test [8] was inactive.

`N#Cc1cccc(NC(=O)Nc2ccc3c(c2)CCN(C2CCC2)CC3)c1`: the results for the growth inhibition in test [1] and in test [4] were 26% and 91% (active), respectively. The results for the inhibition in test [2] and in test [3] were 22% and -3%, respectively. For the same compound, the outcome in test [5], in test [6], in test [7] and in test [8] was inactive.

Consider `COc1ccccc1C1CCN(C2CCC(NC(=O)/C=C/c3ccc(F)c(F)c3)CC2)CC1` (centres undefined), for which the growth inhibition in test [1] was 9%; in test [4] it was 94% (active). The inhibition in test [2] is 49%; in test [3], 1%. Also, the outcome in test [5], in test [6], in test [7] and in test [8] was inactive.

For the compound `CC(C)COc1ccc(Cl)cc1Cc1ccc(-c2nc3ccc(Br)cc3[nH]2)o1`, the growth inhibition was 75% (active) in test [1] and 80% (active) in test [4]. Moreover, the inhibition in test [2] was 19%; in test [3] it was -3%. Moreover, the result in test [5], in test [6], in test [7] and in test [8] was inactive.

With `Cc1nc(N)nc(N)c1OCCCOc1cccc(Cl)c1Cl`, the results for the growth inhibition in test [1] and in test [4] were 95% (active) and 93% (active), respectively. Besides, the values for the inhibition in test [2] and in test [3] were 59% (active) and -2%, respectively. In addition, the result in test [5], in test [6], in test [7] and in test [8] was inactive.

Take `Cc1cc(N2CCCN(C)CC2)nc(Nc2ccc(Br)cc2)n1`: the growth inhibition in test [1] was 14%; in test [4], 94% (active). In addition, the inhibition in test [2] is 8%; in test [3] it was 7%. Besides, the result in test [5], in test [6], in test [7] and in test [8] was inactive.
